Shown are actives, neighbours in structure and some others; about 4% of the full set was active somewhere.
Shn3 inh set2 – reduction of Shn3 3'UTR firefly luciferase signal, primary screen, Schnurri-3 inhibitor project, cell-based, Clone20 osteoblasts, set 2; Clone20 osteoblast Shn3 3'UTR firefly luciferase, 24 h; inhibition, % at 12.5 µM; hit rate 0.52% among 360,000;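 active = mean inhibition of at least 75% with every replicate also reaching 75%; inconclusive = mean inhibition at least 75% but some replicate below; inactive = mean inhibition below 75%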;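 note: 0% = median of neutral control wells and 100% = pilot-screen positive control compound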
Mdm2-MdmX inh – inhibitors of human Mdm2-MdmX association, primary screen, cell-based, luminescence, split luciferase, SaOS-2, uHTS | hit rate 3% among 330,000 | AID 485346, 2010 | SaOS-2 split-luciferase Mdm2/MdmX complementation | inhibition, % at 8 µM | Protein Mdm4 (Homo sapiens) + E3 ubiquitin-protein ligase Mdm2 (Homo sapiens), …;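 active = inhibition of at least 50% at 8 µM in the primary screen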
Target sequence (O15151 whole entry, looked up): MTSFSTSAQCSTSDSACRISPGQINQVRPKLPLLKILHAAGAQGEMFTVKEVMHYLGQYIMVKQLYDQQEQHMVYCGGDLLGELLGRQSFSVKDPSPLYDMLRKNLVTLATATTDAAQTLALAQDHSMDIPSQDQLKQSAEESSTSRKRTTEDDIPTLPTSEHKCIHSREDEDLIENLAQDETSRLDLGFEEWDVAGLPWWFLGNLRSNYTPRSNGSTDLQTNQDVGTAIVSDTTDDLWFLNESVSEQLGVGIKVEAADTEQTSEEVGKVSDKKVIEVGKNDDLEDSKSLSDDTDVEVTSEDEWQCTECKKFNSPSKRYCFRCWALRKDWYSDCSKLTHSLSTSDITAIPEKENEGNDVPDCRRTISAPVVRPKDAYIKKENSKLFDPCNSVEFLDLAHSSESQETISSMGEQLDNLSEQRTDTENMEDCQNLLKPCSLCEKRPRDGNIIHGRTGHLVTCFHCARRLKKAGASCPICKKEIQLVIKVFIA
Target sequence (Q00987 whole entry, looked up): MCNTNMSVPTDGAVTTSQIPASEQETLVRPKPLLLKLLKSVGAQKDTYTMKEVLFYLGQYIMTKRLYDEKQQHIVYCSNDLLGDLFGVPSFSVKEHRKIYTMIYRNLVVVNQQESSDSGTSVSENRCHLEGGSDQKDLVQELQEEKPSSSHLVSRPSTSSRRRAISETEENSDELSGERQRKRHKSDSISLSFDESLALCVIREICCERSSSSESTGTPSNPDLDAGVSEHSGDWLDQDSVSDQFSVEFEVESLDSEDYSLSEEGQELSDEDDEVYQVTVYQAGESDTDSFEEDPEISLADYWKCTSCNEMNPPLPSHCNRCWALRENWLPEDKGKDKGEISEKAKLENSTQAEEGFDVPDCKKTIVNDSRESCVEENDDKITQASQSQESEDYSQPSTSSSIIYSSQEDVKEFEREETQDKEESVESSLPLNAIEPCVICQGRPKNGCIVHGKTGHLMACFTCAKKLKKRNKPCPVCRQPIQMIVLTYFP
Beta apoptosis – inhibitors of cytokine-induced beta cell apoptosis, primary screen, luminescence; INS-1E cytokine-induced death, ATP luminescence, 48 h; percent of positive-control rescue, neutral wells zero; protection from apoptosis, % (concentration not given with the values); hit rate 0.8% among 300,000; AID 435005, 2010;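 active = Every replicate reaches about 75%, or at least half do and their mean reaches it too, limit read from the data; inconclusive = At least half of replicates reach the limit but their mean does not; inactive = Under half of replicates reach the limit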;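 note: 0% = cytokine-treated negative control wells and 100% = positive control rescue; higher means more ATP so stronger rescue from cytokine killing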
Gli-Sufu antag – Gli-Sufu pathway antagonists, primary screen, luciferase luminescence, Sufu-KO-LIGHT cells, uHTS; Sufu-KO-LIGHT fibroblasts, Gli luciferase reporter luminescence; inhibition, % at 5 µM; hit rate 0.74% among 340,000; AID 588413, 2011;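 active = inhibition above about 55%, limit read from the data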;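 note: 0% = DMSO-treated cells and 100% = wells with medium but no cells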
CSC inhib – cancer stem cell viability inhibitors, primary screen, luminescence | cancer stem cell-like cells viability | inhibition, % at 7.5 µM | hit rate 1.1% among 300,000; in the data active = inhibition above about 75%; inconclusive = no clear call, values can overlap the other calls; tested in HMLE shEcad cells
PAX8 inh HTS – inhibitors of PAX8-driven TPO luciferase reporter, primary screen, RMG-I cells, single concentration. hit rate 1.2% among 360,000. inhibition, % at 12.6 µM. SteadyGlo, 24 h. AID 652154, 2013;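 active = mean replicate inhibition at least 60% with every replicate also reaching 60%; inconclusive = only one of the two criteria is met; inactive = mean below 60% and not all replicates reaching 60%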;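 note: luciferase light reporting Pax8 driven TPO promoter activity; plate controls were median of neutral control wells for no effect and mitoxantrone controls for full effect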
Mdm2 MdmX conf – Mdm2-MdmX complex disruptors, retested hits, confirmation, luminescence, single concentration; inhibition, % at 8 µM; AID 489028, 2010; hit rate 55% among 10,000; shares compounds with Mdm2-MdmX inh; Mdm2-MdmX binding, luminescent assay; in the data active = inhibition above about 40%
Full FLuc ctr – full-length luciferase signal inhibition, confirmation, counter-screen for Mdm2/MdmX interaction inhibitor project, cell-based, single concentration, SaOS-2; shares compounds with Mdm2-MdmX inh; SaOS-2 full-length luciferase counterscreen, luminescence; inhibition, % at 8 µM; hit rate 77% among 6,200; AID 504607, 2011;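 active = mean inhibition at 8 µM reaching about 37%, which flags the compound as non-specific, limit read from the data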;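 note: p53-null SaOS-2 cells with luciferase driven by a doxycycline-inducible promoter; compound on cells about two nights before reading with doxycycline added after day one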
The depositor's hits bear a star; ? = inconclusive; / = no result given.

SMILES	Shn3 inh set2	Mdm2-MdmX inh	Beta apoptosis	Gli-Sufu antag	CSC inhib	PAX8 inh HTS	Mdm2 MdmX conf	Full FLuc ctr
COc1cc(/C=C2\SC(=Nc3ccc(O)cc3)NC2=O)cc(OC)c1O	-59	56*	6	-3	49	2	41*	81*
Brc1ccc2ncnc(NCc3ccco3)c2c1	41	57*	3	11	3	-51	22	/
CCCNC(=O)N1[C@H](C#N)[C@@H](c2ccccc2C2=CCCC2)[C@@H]1CO	/	/	/	/	/	25	/	/
CC1(C)Cc2c(c(N3CCOCC3)nc3sc4c(NCc5ccccc5)nnnc4c23)CS1	26	94*	8	9	8	/	6	/
C[C@H]1CN([C@@H](C)CO)C(=O)c2cc(NC(=O)C3CCCCC3)ccc2O[C@H]1CN(C)Cc1ccc(-c2ccccc2)cc1	12	81*	14	9	29	26	23	/
CCOC(=O)/C=c1\s/c(=C\c2ccc(C#N)cc2)c(=O)n1CC(=O)NCc1ccco1	-17	-1	-4	-3	-7	-7	/	/
N/C(=N\OC(=O)C12CC3CC(CC(C3)C1)C2)c1ccccc1	-18	54*	-3	-10	59	/	9	/
CCCCCCCCCn1c2c(c(=N)c3c1CCC3)CCCC2	92*	98*	/	88*	/	/	96*	9
CCOC(=O)c1cc(CC)sc1NC(=O)COc1ccc2c(C)cc(=O)oc2c1	6	82*	-10	5	2	6	43*	46*
COc1ccccc1-c1ccc2c(c1)[C@@H]1[C@@H](CCN1S(=O)(=O)c1cccc(C)c1)[C@H](CO)N2	/	/	/	/	/	53	/	/
CO[C@@H]1CN(C)C(=O)c2cc(NC(=O)C3CC3)ccc2OC[C@H](C)NC[C@H]1C	/	/	/	/	/	-17	/	/
Cc1ccc(Cn2ccsc2=NC(=O)CCl)cc1	5	99*	38	48	-3	114*	99*	59*
Cc1ccc(CN2C(=O)c3ccccc3Sc3ccc(C(=O)NCCN4CCOCC4)cc32)cc1	11	52*	0	/	54	19	54*	69*
COCC#Cc1ccc(CC[C@H]2O[C@H]3CC[C@H](CO)O[C@H]3C[C@H]2NC(=O)Nc2c(C)noc2C)cc1	/	/	/	/	/	-16	/	/
O=C(C[C@H]1CC[C@H]2[C@@H](COC[C@H](O)CN2C(=O)Nc2ccc(Cl)c(Cl)c2)O1)NCc1ccc(F)cc1	/	/	/	/	/	4	/	/
Cc1ccc2[nH]c(C(=O)N/N=C/c3ccccc3O)c(C)c2c1	75	59*	86*	11	38	-8	78*	25
O=C(C[C@H]1CC[C@H]2[C@@H](COC[C@H](O)CN2Cc2ccc(Oc3ccccc3)cc2)O1)N1CCCCC1	/	/	/	/	/	9	/	/
CCOC(=O)/C=c1\s/c(=C\c2ccc(C(=O)OC)cc2)c(=O)n1CC(=O)Nc1ccccc1	13	62*	0	-5	2	-12	15	/
CN[C@H]1CCc2cc(OC)c(OC)c(OC)c2-c2ccc(N(C)CC(OC)OC)c(=O)cc21	19	71*	10	5	80*	?	49*	66*
CCn1c(=O)c2c(cnn2C)c2ccccc21	27	81*	-17	-15	-2	-17	12	/
Cc1ccc(C(=O)c2cn(-c3ccc(F)c(Cl)c3)nn2)cc1	-18	39	-8	-26	-1	/	/	/
CCc1[nH]nc(C(=O)NC2CCCc3c2cnn3-c2cc(C)cc(C)c2)c1C (stereo unspecified)	-37	76*	-7	-3	19	/	81*	95*
C[C@@H]1CN([C@@H](C)CO)C(=O)Cc2cc(NC(=O)Nc3ccc(F)cc3)ccc2O[C@H]1CN(C)C(=O)Nc1ccc2c(c1)OCO2	/	/	/	/	/	3	/	/
CCN1CCN(C(c2ccc(C(F)(F)F)cc2)c2ccc3cccnc3c2O)CC1 (stereo unspecified)	64	74*	86*	16	104*	?	78*	31
COc1ccc(Cn2c(SCc3ccccc3C)nc3cc(OC)c(OC)cc3c2=N)cc1	90*	97*	108*	/	100*	/	52*	48*
SMILES	Shn3 inh set2	Mdm2-MdmX inh	Beta apoptosis	Gli-Sufu antag	CSC inhib	PAX8 inh HTS	Mdm2 MdmX conf	Full FLuc ctr
COc1ccc2c(c1)c(=O)oc1cc(OCC(=O)NC3CC3)ccc12	-3	53*	1	5	/	/	-18	/
O=C(C1CCC1)N1CC(=O)N2[C@H](CO)[C@@H](c3ccc(C#CCc4ccccc4)cc3)[C@@H]2C1	/	/	/	/	/	-4	/	/
CN1CCN(C2CCN(Cc3ccc(O)c4ncccc34)CC2)CC1	48	2	-12	2	0	7	/	/
Cc1[nH]n(-c2ccccc2)c(=O)c1C=Nc1cnc2ccccc2c1	-13	7	0	1	-7	/	/	/
C[C@@H]1CCCCO[C@H](CN(C)CC2CC2)[C@H](C)CN([C@@H](C)CO)C(=O)c2cc(NC(=O)c3ccccc3)ccc2O1	/	/	/	/	/	10	/	/
CC(C)N(C[C@@H]1[C@H](c2ccccc2)[C@@H](CO)N1S(C)(=O)=O)C(=O)CN(C)C	/	/	/	/	/	10	/	/
Cc1noc(C)c1NC(=O)Nc1ccc2c(c1)CC(=O)N([C@@H](C)CO)C[C@H](C)[C@@H](CN(C)Cc1ccc(C(F)(F)F)cc1)O2	/	/	/	/	/	14	/	/
Cc1ccc(N(C(=O)CNC(=O)c2ccco2)C(C(=O)NC2CCCC2)c2ccncc2)c(C)c1 (stereo unspecified)	9	6	2	-7	-5	3	/	/
Cc1cccn2c(=O)c3cc(C(=O)NC4CCCC4)n(C)c3nc12	-13	51*	-4	-21	47	8	51*	67*
Cc1ccnc(NC(c2cccnc2)c2ccc3cccnc3c2O)c1 (stereo unspecified)	35	33	-25	17	1	0	/	/
CCC(C)n1c(=O)c(C(=O)Nc2ccccc2S(N)(=O)=O)c(O)c2ccccc21 (stereo unspecified)	2	57*	-3	2	-2	/	56*	31
O=C(Nc1ccc(C(F)(F)F)cc1)N[C@@H]1CC[C@H](CCn2cc(C3(O)CCCC3)nn2)O[C@@H]1CO	/	/	/	/	/	27	/	/
CC(C)c1ccc(/C=C2\SC(=S)N(CCC(=O)N3CCCCC3CCO)C2=O)cc1 (stereo unspecified)	48	62*	-29	20	29	38	50*	30
c1ccc2c(Nc3nc(N4CCOCC4)c4ccccc4n3)cccc2c1	42	30	15	28	3	24	/	/
COc1cc(/C=C/c2ccc3cccc(O)c3n2)cc(Cl)c1OC	39	100*	64	-27	91*	-18	-35	/
